Jurkat NFkB inh = inhibitors of the PMA/ionomycin-induced NF-kB reporter in Jurkat cells. PMA/ionomycin-induced NF-kB luciferase reporter, luminescence. inhibition, % at 4 µM. 0.53% of 330,000 active. AID 435003; in the data active means inhibition above about 50%
Shn3 3UTR inh = Schnurri-3 reporter inhibition in Clone20 osteoblasts | inhibition, % at 12.5 µM | 0.52% of 360,000 active | AID 588674 | Clone20 osteoblast Shn3 3'UTR firefly luciferase, 24 h;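 active means mean inhibition of at least 75% with every replicate also reaching 75%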
697 NFkB inh = lowers PMA/ionomycin-induced NF-kB signal in 697 B cells. 697 B-cell NF-kB luciferase reporter, 16 h. inhibition, % at 4 µM. 0.33% of 330,000 active. AID 435022; in the data active means inhibition above about 35%
Mdm2 MdmX PPI = inhibitors of human Mdm2/MdmX interaction | O15151+Q00987 | SaOS-2 split-luciferase Mdm2/MdmX complementation, luminescence | inhibition, % at 8 µM | 3% of 330,000 active | AID 485346;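 active means inhibition of at least 50% at 8 µM in the primary screen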
Target sequence (O15151 whole entry, looked up): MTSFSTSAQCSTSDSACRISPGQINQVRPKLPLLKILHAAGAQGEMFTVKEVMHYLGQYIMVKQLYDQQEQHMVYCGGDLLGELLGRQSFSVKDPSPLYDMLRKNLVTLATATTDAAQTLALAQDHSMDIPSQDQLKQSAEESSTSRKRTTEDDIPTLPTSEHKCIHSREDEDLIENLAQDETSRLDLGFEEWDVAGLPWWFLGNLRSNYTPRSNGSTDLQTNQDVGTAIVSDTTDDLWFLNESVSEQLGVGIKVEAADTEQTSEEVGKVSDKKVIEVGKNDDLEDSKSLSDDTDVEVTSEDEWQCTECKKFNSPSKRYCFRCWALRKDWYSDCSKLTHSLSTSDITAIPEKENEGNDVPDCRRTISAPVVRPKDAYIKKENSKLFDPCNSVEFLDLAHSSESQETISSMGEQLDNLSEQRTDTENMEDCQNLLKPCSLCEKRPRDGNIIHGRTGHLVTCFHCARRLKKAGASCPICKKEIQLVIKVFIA
Target sequence (Q00987 whole entry, looked up): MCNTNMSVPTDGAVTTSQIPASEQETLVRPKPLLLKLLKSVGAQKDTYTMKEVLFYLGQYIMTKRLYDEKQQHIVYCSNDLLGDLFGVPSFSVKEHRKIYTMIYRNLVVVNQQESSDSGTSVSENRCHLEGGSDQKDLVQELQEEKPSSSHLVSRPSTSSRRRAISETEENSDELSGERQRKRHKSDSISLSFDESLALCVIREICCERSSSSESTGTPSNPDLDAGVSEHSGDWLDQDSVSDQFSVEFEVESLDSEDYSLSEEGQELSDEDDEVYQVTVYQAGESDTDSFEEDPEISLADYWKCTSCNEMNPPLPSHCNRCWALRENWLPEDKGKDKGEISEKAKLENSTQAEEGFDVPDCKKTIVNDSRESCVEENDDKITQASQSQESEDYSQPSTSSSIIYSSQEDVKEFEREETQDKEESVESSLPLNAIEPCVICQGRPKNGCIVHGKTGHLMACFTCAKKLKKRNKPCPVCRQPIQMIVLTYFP
Gli-Sufu antag = antagonists of Gli-Sufu signaling; Sufu-KO-LIGHT fibroblasts, Gli luciferase reporter luminescence; 0.74% of 340,000 active; inhibition, % at 5 µM; AID 588413;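 active means inhibition above about 55%, limit read from the data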
Mdm2-MdmX conf = human Mdm2/MdmX binding inhibition, confirmed; shares compounds with Mdm2 MdmX PPI; luminescent assay; inhibition, % at 8 µM; 55% of 10,000 active; AID 489028; in the data active means inhibition above about 40%
Full FLuc ctr = inhibits full-length luciferase, flagging false Mdm2/MdmX hits; SaOS-2 full-length luciferase counterscreen, luminescence; AID 504607; inhibition, % at 8 µM; 77% of 6,200 active; shares compounds with Mdm2 MdmX PPI;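 active means mean inhibition at 8 µM reaching about 37%, which flags the compound as non-specific, limit read from the data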;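 further: p53-null SaOS-2 cells with luciferase driven by a doxycycline-inducible promoter; compound on cells about two nights before reading with doxycycline added after day one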
Of the large screens only hits and unclear results are named; the others gave an inactive call (follow-up assays come after a bar, where shown). This is a sample that favours compounds with a hit; in the whole collection about 3.8% have one here.

Cc1c(CN2CCC(CO)(Cc3cccc(C(F)(F)F)c3)CC2)c2ccccc2n1C	Mdm2 MdmX PPI 68 | Mdm2-MdmX conf 42 | Full FLuc ctr 71
Cc1ccc2c(c1)c(/C=C/c1cc[n+](C)cc1)c(C)n2C	Mdm2 MdmX PPI 83, Gli-Sufu antag 57 | Mdm2-MdmX conf 59 | Full FLuc ctr 49
COc1cc(C#Cc2c(-c3cncn3C)n(C)c3ccc(-c4cc(OC)c(OC)c(OC)c4)cc23)cc(OC)c1	Mdm2 MdmX PPI 96 | Mdm2-MdmX conf 51 | Full FLuc ctr 62
CSCCC(NS(=O)(=O)c1ccc(Cl)cc1)C(=O)OCC(=O)NC1CC1 (centres undefined)	none
CCc1ccc(Nc2n[n+](-c3ccccc3)c(-c3ccc(N(CC)CC)cc3)s2)cc1	Mdm2 MdmX PPI 87 | Mdm2-MdmX conf 53 | Full FLuc ctr 44
CC(C)N1CCc2c(sc(NC(=O)c3ccc4ccccc4c3)c2C(N)=O)C1	none
COc1cccc(C(=O)N2CCN(Cc3ccccc3Br)CC2)c1	none
COc1cc2oc(-c3ccc(O)cc3)cc(=O)c2c(OC)c1O	Mdm2 MdmX PPI 51 | Mdm2-MdmX conf inactive
O=C(Nc1ccccc1N1CCCCC1)c1ccc(Cl)c([N+](=O)[O-])c1	none
CC1CCN(c2nc(-c3cccnc3)nc3scc(-c4ccccc4)c23)CC1	none
Cc1ccccc1NC(=S)N/N=C/c1ccc(O)cc1O	none
COc1cc(/C=C/C(=O)OCC(=O)c2ccc3c(c2)NC(=O)CO3)ccc1OC(F)F	none
COc1cccc2oc3ccc(C#Cc4ccccn4)cc3c(=O)c12	none
CS(=O)(=O)N(CC(=O)N1CCOCC1)c1cc(Cl)ccc1Cl	none
C=CCC1(CC=C)CC(Cc2cnccn2)N(C(=O)OC(C)(C)C)C1 (centres undefined)	none (no result: Jurkat NFkB inh, 697 NFkB inh, Mdm2 MdmX PPI, Gli-Sufu antag)
CCOC(=O)c1ccc(NC(=O)c2nc[nH]c2C(=O)NCCCNC(=O)c2[nH]cnc2C(=O)Nc2ccc(C(=O)OCC)cc2)cc1	none
N=c1c2c(ncn1Cc1ccco1)Oc1c(ccc3ccccc13)C2c1ccccc1 (centres undefined)	Mdm2 MdmX PPI 70 | Mdm2-MdmX conf 70 | Full FLuc ctr 55
O=C(OCC(=O)N1CCCC1=O)c1nc(Cl)c(Cl)c(Cl)c1Cl	Mdm2 MdmX PPI 77 | Mdm2-MdmX conf inactive
CCCCn1c(=O)[nH]c(=O)c2c(C(=O)OCC)cc(-c3ccc(OC(F)F)cc3)nc21	Mdm2 MdmX PPI 57 | Mdm2-MdmX conf inactive
O=C(/C=C/c1ccc(OCCCF)cc1)Nc1ccnc(-c2ccncc2)n1	Mdm2 MdmX PPI 62 | Mdm2-MdmX conf inactive
C/C(=N/Nc1cc(-c2ccccc2)nc(-c2ccccc2)n1)c1ccc(O)cc1	Mdm2 MdmX PPI 56 | Mdm2-MdmX conf inactive
O=C(O)/C=C/c1cn(-c2ccccc2)nc1-c1ccccc1	none
Cc1c(C(=O)Nc2ccccc2)cnn1-c1ccccc1	none
CCCN1CCN(C(=O)C2CCN(S(=O)(=O)c3c(C)noc3/C=C/c3ccc(C)cc3)CC2)CC1	Mdm2 MdmX PPI 58 | Mdm2-MdmX conf inactive
Cc1ccccc1COc1cccc(/C=N/NC(=O)c2nnn(-c3nonc3N)c2C)c1	Mdm2 MdmX PPI 50.7 | Mdm2-MdmX conf inactive | Full FLuc ctr 86.7
O=C(COc1ccc(Cl)cc1Cl)NN=C1c2ccccc2-c2ccccc21	Mdm2 MdmX PPI 81.9 | Mdm2-MdmX conf inactive
COC(=O)c1ccccc1-c1ccc(/C=N/NC(=O)c2cc3ccccc3o2)o1	none
Nc1nonc1-n1nnc(C(=O)N/N=C/c2ccc(F)cc2)c1-c1ccc2c(c1)OCO2	Mdm2 MdmX PPI 58.9 | Mdm2-MdmX conf inactive
COC(=O)[C@]1(Cc2ccccc2)N[C@H](c2ccc(-c3ccc(Cl)c(Cl)c3)cc2)[C@@H]2C(=O)N(C)C(=O)[C@@H]21	Mdm2 MdmX PPI 56 | Mdm2-MdmX conf 51 | Full FLuc ctr 82
COc1ccc(C(=O)c2sc(Nc3ccccc3)nc2N)cc1	none
COCCN(C(=O)c1csnn1)C(C(=O)NC1CCCCC1)c1ccccc1F (centres undefined)	none
CCCC(NCC(O)COc1ccc(-c2ccccc2)cc1)c1ccccc1 (centres undefined)	Mdm2 MdmX PPI 100.3 | Mdm2-MdmX conf 56.5 | Full FLuc ctr 60.4
CC1(C2(O)CCCCC2)NCCc2ccccc21 (centres undefined)	none
COCCN(C(=O)C1CCCC1)c1c(N)n(Cc2ccccc2)c(=O)[nH]c1=O	none
CCOC(=O)c1sc(NC(=O)CSc2ccccn2)c(C#N)c1C	Mdm2 MdmX PPI 74 | Mdm2-MdmX conf inactive
CCOc1cc(C)nc(NCc2ccccc2)n1	none
C=CCN=C1N[C@@H](c2cccc(C(F)(F)F)c2)C(C(=O)OC)=C(C)N1CC	none
CC[C@H](C)[C@H]1O[C@]2(CC[C@@H]1C)C[C@@H]1C[C@@H](CC=C(C)[C@@H](O[C@H]3C[C@H](OC)[C@@H](O[C@H]4C[C@H](OC)[C@@H](O)[C@H](C)O4)[C@H](C)O3)[C@@H](C)C=CC=C3CO[C@@H]4[C@H](O)C(C)=C[C@@H](C(=O)O1)[C@]34O)O2	Shn3 3UTR inh 97, Mdm2 MdmX PPI 100 | Mdm2-MdmX conf inactive
Oc1ccc(N=Nc2n[nH]c(-c3ccc(Cl)cc3)n2)cc1	none
CC(=O)Nc1cc2c3c(c1)CC(=O)N3CCC2	none
c1ccc(CSc2ncnc3sccc23)cc1	none
c1ccc(Oc2c3ccccc3nc3ccccc23)cc1	Mdm2 MdmX PPI 73 (no result: Shn3 3UTR inh) | Mdm2-MdmX conf inactive
Nc1cc(Cl)nc(N/N=C/c2ccccc2[N+](=O)[O-])n1	none
CN(CC(=O)NC(=O)NC1CCCCC1)CC(=O)Nc1ccc(OC(F)(F)F)cc1	none
CCc1ccc(NC(=O)CSC2=C(C#N)C(c3ccco3)C3=C(CCCC3=O)N2)cc1 (centres undefined)	none
O=C(c1cc(COc2ccc3ncccc3c2)on1)N1CCC[C@H]1CO	none
Cc1c(C(=O)N/N=C/c2ccccc2)[nH]c2ccc(Cl)cc12	Mdm2 MdmX PPI 57 | Mdm2-MdmX conf 51 | Full FLuc ctr 59
CCOc1ccc(NC(=O)CNC(=O)c2ccc(OC)cc2)cc1	none
CCOC(=O)c1sc(NC(=O)c2c(C)nn(Cc3ccccc3)c2C)cc1C	Mdm2 MdmX PPI 53 | Mdm2-MdmX conf inactive
COc1ccc(C(=O)Nc2ccc(C(=O)Nc3cccc(C)c3)cc2)cc1	Mdm2 MdmX PPI 56 | Mdm2-MdmX conf inactive | Full FLuc ctr 73
O=C(CSc1nnc(-c2ccccc2F)n1C1CC1)NCc1ccco1	none
C=CCn1c(=N)n(CC(=O)c2cccc([N+](=O)[O-])c2)c2ccccc21	none
COc1cc(NC(=O)c2cccc(F)c2)ccc1NC(=O)c1cc2ccccc2o1	Mdm2 MdmX PPI 87 | Mdm2-MdmX conf 62 | Full FLuc ctr 86
c1cc2c3c(cccc3c1)NC1(CCC3(CC1)Nc1cccc4cccc(c14)N3)N2	Mdm2 MdmX PPI 72.2 | Mdm2-MdmX conf inactive
COc1ccc(S(=O)(=O)Nc2cc(C(C)C)c(O)cc2C)cc1	none
